Assay outcomes from PubChem.
Shown is part of a subset that was picked to be rich in hits.
TTR transcr act: TTR transcription activation, primary screen | AID 1117267 | activation, % at 16.7 µM | 92,000 compounds, 1.3% hits | SH-SY5Y TTR promoter Gaussia luciferase, luminescence; 100% = recombinant luciferase protein wells;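 active = activation above the mean of all tested compounds plus 3 SD, cut at about 9.5% in these data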;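 note: cells exposed to compounds for one day before reading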
TTR inh HuH7: HuH7 TTR transcription inhibition, counter-screen; shares compounds with TTR transcr act; inhibition, % at 16.7 µM; HuH7 TTR promoter-Gaussia luciferase reporter, luminescence; AID 1117279; 1,100 compounds, 4% hits;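 active = average inhibition above the solvent-only control wells' mean plus 3 SD, cut at about 15% in these data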;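 note: inhibitors lower well luminescence so higher value means more inhibition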
TTR act confirm: human TTR transcription activation, confirmation; shares compounds with TTR transcr act; SHSY5Y TTR promoter Gaussia luciferase, luminescence; 100% = purified Lucia enzyme wells, no cells; activation, % at 16.7 µM; 1,100 tested, under 10 active; AID 1117280;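 active = mean activation above a set limit taken from the earlier primary screen, cut at about 11% in these data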
A number is an active result; – = inactive.

SMILES	TTR transcr act	others
CN(C(=O)c1ccccc1-c1ncc[nH]1)C1CCCN(Cc2ccccc2F)C1 (centres undefined)	–
O=C(Nc1nc2ncccn2c1-c1ccc(F)cc1)c1ccccc1	–
COc1ccc2c(c1)CC(C(=O)Nc1ccc(Cl)cc1)/C(=N/O)O2 (centres undefined)	–
O=C(Nc1cc([N+](=O)[O-])c2[nH]c(=O)c3ccccc3c2c1)C(F)(F)F	–
Cc1ccc([C@H]2C[C@H](O)[C@@H](n3cc(C4CC4)nn3)CN2C(=O)C2CCCCC2)cc1	–
CC(=O)N1C[C@H]2CON(C)[C@H]2C[C@H]1c1cccc(N2CCOCC2)c1	–
Cc1ccc(C(=O)NC2CCCCN(Cc3ccc(Cl)cc3)C2=O)c(C)c1 (centres undefined)	–
Cc1ccc2c(c1)S(=O)(=O)c1ccc3ccccc3c1N2	–
O=C/C(=C\Nc1ccccn1)c1nc2ccccc2o1	11	TTR inh HuH7=25;TTR act confirm=–
O=C(CN1C(=O)CCSc2ccc(S(=O)(=O)N3CCCC3)cc21)NCc1ccccc1Cl	–
CCOC(=O)CCCNC(=O)OC1CC2CC1[C@H]1CCCCN1[C@H]2Cc1ccccc1 (some centres undefined)	–
O=C(NCC(c1ccccc1)c1ccccc1)[C@H](Cc1ccccc1)NC1(C(=O)NC2CCCCC2)CCCC1	–
COC(=O)CC1C(=O)NCCN1C(=S)Nc1cccc(C)c1 (centres undefined)	–
COc1ccc(CNC(=O)c2ccc3nc(C)c(N(C)Cc4ccc(NC(C)=O)cc4)n3c2)cc1	–
CCCCn1c(N)c(N(CC(C)C)C(=O)C2CC(=O)N(c3ccc(C)cc3)C2)c(=O)[nH]c1=O (centres undefined)	–
CC(C)(C)OC(=O)NCc1cc2c(cc1/C=C/S(=O)(=O)NCc1ccc(F)cc1)OCO2	–
CCOc1ncccc1C(=O)OCC(=O)Nc1cc(C(C)(C)C)ccc1OC	–
COc1ccc(C(=O)Nc2ccccc2C(=O)O)cc1Cl	78.4	TTR inh HuH7=–;TTR act confirm=–
O=C(NCC(=O)N1CCN(S(=O)(=O)c2ccc3c(c2)OCCO3)CC1)c1ccccc1Cl	–
CC(C)C(=O)NC(=S)Nc1ccccc1C(=O)NC1CCCCC1	–
NC1=NC[C@H](c2ccccc2)N1CC1CCCCC1	15	TTR inh HuH7=–;TTR act confirm=–
COc1ccc(C(=O)NCCNc2ccc([N+](=O)[O-])cc2)cc1	–
c1ccc(-c2nc(N3CCOCC3)c3ccccc3n2)nc1	–
COC(=O)[C@]12C[C@H](CC(=O)NCc3ccccc3)C(=O)N(Cc3cccc4ccccc34)C1=C[C@H](COCc1ccccc1)O[C@@H]2C	–
CN(C)CC(=O)N1c2ccccc2Sc2ccc(Cl)cc21	–
SMILES	TTR transcr act	others
COc1ccc(C(C)n2c(C)c3c(C)nnc(C)c3c2C)cc1 (centres undefined)	9.8	TTR inh HuH7=–;TTR act confirm=–
COc1c2ccoc2c(OC[C@@H](OC(C)=O)C(C)(C)O)c2oc(=O)ccc12	–
C=CCN1C(=O)[C@H](CC(=O)N2CCN(C(=O)c3ccco3)CC2)[C@@]2(C(=O)OCC)CCCC=C12	–
COc1ccc([N+](=O)[O-])c(OC)c1C(=O)NC(=O)Nc1nc(C)cc(C)n1	–
COc1cc(SC)ccc1C(=O)NCCNC(=O)c1nonc1N	14.4	TTR inh HuH7=–;TTR act confirm=–
CCC(Sc1nc(N)c(NC(=O)c2ccc(Br)o2)c(=O)[nH]1)C(=O)O (centres undefined)	12	TTR inh HuH7=–;TTR act confirm=–
Cc1nc2sc(C(c3cccc(F)c3)N3CCCCC3)c(O)n2n1 (centres undefined)	10	TTR inh HuH7=–;TTR act confirm=–
Cc1ccccc1NC(=O)CCCSc1nc2ccccc2s1	12.5	TTR inh HuH7=–;TTR act confirm=–
COc1ccc(/C=C/C(=O)N/C(=C\c2ccco2)C(=O)NCCc2nc3ccccc3[nH]2)cc1	12.0	TTR inh HuH7=–;TTR act confirm=–
CN(C)[C@H]1CCN(c2cccc3c2S(=O)(=O)N2CC[C@@H](C2)O3)C1	–
Cc1nc2sc(C(c3ccc(Cl)cc3)N3CCOCC3)c(O)n2n1 (centres undefined)	–
CCOc1ccc(C(=O)Nc2cccc(C(=O)O)c2C)cc1Cl	–
C/C(CC(=O)Nc1cccnc1)=N\NC(=O)C(C)Oc1ccc(Cl)cc1Cl (centres undefined)	–
O=C(NCC1CCCO1)c1ccc2c(=O)n(Cc3ccc(Cl)cc3)c(=S)[nH]c2c1 (centres undefined)	–
CC(C)=CC([C@]12C[C@H](CO)N[C@@H]1Nc1ccccc12)S(=O)(=O)c1ccccc1 (some centres undefined)	–
COC[C@H]1CCCN1c1cccc2c1S(=O)(=O)N(C1CC1)CC[C@@H](C)O2	–
COc1ccc(/C=C/C(=O)O)cc1S(=O)(=O)N1CCCC1	–
O=C(Nc1ccc(F)cc1)c1ccccc1	–
O=C1CSC(=S)N1c1ccccc1	–
Cc1noc(C)c1S(=O)(=O)N1CCC(C(=O)O)CC1	–
O=C(Cc1n[nH]c(=O)c2ccccc12)Nc1ccc(-c2nnc3n2CCCCC3)cc1	–
CCOc1ccc(CCNC(=O)c2ccc(Oc3ccccc3)cc2)cc1OCC	–
O=C(Nc1ccccc1N1CCCCC1)c1cnccn1	–
COCCn1c(SCC(=O)Nc2ccc(S(N)(=O)=O)cc2)nc2ccccc21	9.8	TTR inh HuH7=–;TTR act confirm=–
C[C@H]1C2CC(OC(=O)Nc3cccc(Cl)c3)C(C2)[C@H]2CCCCN21 (some centres undefined)	–
SMILES	TTR transcr act	others
Cc1cccc(C)c1Oc1nc(-c2ccccc2)ncc1S(=O)(=O)c1ccccc1	26.5	TTR inh HuH7=–;TTR act confirm=–
O=C(NCc1ccccc1)NC(=O)c1ccc(Cl)cc1	25	TTR inh HuH7=–;TTR act confirm=–
COc1ccc(NC(=O)CC2SC(N3CCCC3)=NC2=O)cc1Cl (centres undefined)	–
COc1ccc(NS(=O)(=O)c2cc(C(=O)NNC(=O)c3ccncc3)ccc2OC)c(OC)c1	–
CN1CCN(c2nc(-c3cccs3)nc3ccccc23)CC1	–
CCCCN1C(=O)C(O)(CC(=O)c2ccccn2)c2ccccc21 (centres undefined)	–
COc1ccc(NC(=O)CCS(=O)(=O)c2ccc3c(c2)oc(=O)n3C)cc1	–
NS(=O)(=O)c1ccc(Sc2ccc3c(c2)CCC3)nc1	–
O=C1CCCc2c1nc(-c1ccc([N+](=O)[O-])cc1)n2O	12.0	TTR inh HuH7=–;TTR act confirm=–
CCOC(=O)C(NC(=O)NCc1cccc(C(F)(F)F)c1)(OCC)C(F)(F)F (centres undefined)	–
COc1ccc(OC)c(N/C(=N/C(=S)Nc2ccccc2)Nc2nc(C)cc(C)n2)c1	–
COC(=O)[C@]12C[C@H](CC(=O)NCCC(C)C)C(=O)N(Cc3ccco3)C1=C[C@H](C1CCCC1)O[C@@H]2C	–
CCCCCCCCN1C(=O)[C@@H](CC(=O)NCC2CCCCC2)C[C@@]2(C(=O)OC)C1=C[C@H](COCc1ccccc1)O[C@@H]2C	–
O=C(Nc1cccc(Cl)c1)Nc1ccc2c(c1)C(=O)OC2	–
CC(C)(C)OC(=O)CNC(=O)c1[nH]cnc1C(=O)NCC(=O)OCc1ccccc1	–
CCCCOC(=O)C1=C(C)Nc2ncnn2C1c1cc(OC)ccc1OC (centres undefined)	–
COc1ccccc1NS(=O)(=O)c1cc(NC(=O)c2cc(F)c(F)c(F)c2F)ccc1N1CCOCC1	27	TTR inh HuH7=–;TTR act confirm=–
